# Results taken from the supplement of paper PMC12645437, “Orthogonal IMiD-Degron Pairs Induce Selective Protein Degradation in Cells” (ACS Chemical Biology, 2025).
# Over roughly 8,300 sequences, “log2 fold change of degron read counts, EGFP-low vs EGFP+ sorted cells (limma voom), compound-induced degradation” has its median near -1.1; the highest 2% begin near 3.2. This excerpt belongs to a sample that is enriched for the highest values.
# T1: CRBN, Q96SW2
# T1 chain: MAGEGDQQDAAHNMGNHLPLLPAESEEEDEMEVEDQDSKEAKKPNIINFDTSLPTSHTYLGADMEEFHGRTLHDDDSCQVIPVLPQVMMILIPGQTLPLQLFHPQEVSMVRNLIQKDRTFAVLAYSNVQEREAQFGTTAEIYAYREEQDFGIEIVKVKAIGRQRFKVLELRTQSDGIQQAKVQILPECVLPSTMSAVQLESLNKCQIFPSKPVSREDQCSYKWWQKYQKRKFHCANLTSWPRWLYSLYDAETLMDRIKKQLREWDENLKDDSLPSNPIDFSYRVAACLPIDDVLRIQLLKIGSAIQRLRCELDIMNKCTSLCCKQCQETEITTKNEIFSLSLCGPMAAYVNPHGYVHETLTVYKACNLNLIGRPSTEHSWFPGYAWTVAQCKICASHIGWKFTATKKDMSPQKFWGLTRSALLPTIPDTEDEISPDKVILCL
# Biological target: T1, CRBN, Q96SW2
# Assay: log2 fold change of degron read counts, EGFP-low vs EGFP+ sorted cells (limma voom), compound-induced degradation; higher = more compound-induced degradation of the degron-EGFP fusion; degrons are variants of IKZF1/3 zinc finger 2; compound dose not given here
# Settings: Jurkat, 18 h
# [1] = compound: compound 19 (5-tert-butyl-thalidomide)
# [2] = compound: compound 22 (5-morpholino-thalidomide)
# [3] = compound: compound 33 (diphenyl IMiD analogue)
# 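Note: pooled lentiviral library of zinc finger degron-EGFP fusions in mCherry-positive Jurkat cells, FACS-sorted after compound exposure, with degron abundance counted by next-generation sequencing.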
sequence,measurement,setting,value
"FKCEICGRAFTQKGNLLRHIKL [46F_47K_49E_50I_52G_53R_54A_55F_67L_, Q9UKT9]",log2 fold change of degron read counts,[1],-2.33
same,log2 fold change of degron read counts,[2],-3.03
same,log2 fold change of degron read counts,[3],-3.25
same,log2 fold change of degron read counts,compound: thalidomide,-2.08
"FTCDVCGADFTQKGNLLRHIKL [46F_47T_49D_50V_52G_53A_54D_55F_67L_, Q9UKT9]",log2 fold change of degron read counts,[1],-2.29
same,log2 fold change of degron read counts,[2],-1.84
same,log2 fold change of degron read counts,[3],-2.04
same,log2 fold change of degron read counts,compound: thalidomide,-2.29
"FMCEVCGAFFTQKGNLLRHIKL [46F_47M_49E_50V_52G_53A_54F_55F_67L_, Q9UKT9]",log2 fold change of degron read counts,[1],-2.24
same,log2 fold change of degron read counts,[2],-2.24
same,log2 fold change of degron read counts,[3],0.504
same,log2 fold change of degron read counts,compound: thalidomide,-1.37
"FCCNQCGRAFTQKGNLLRHIKL [46F_47C_49N_50Q_52G_53R_54A_55F_67L_, Q9UKT9]",log2 fold change of degron read counts,[1],-2.96
same,log2 fold change of degron read counts,[2],-3.3
same,log2 fold change of degron read counts,[3],-2.71
same,log2 fold change of degron read counts,compound: thalidomide,-2.65
"FGCDVCGAEFTQKGNLLRHIKL [46F_47G_49D_50V_52G_53A_54E_55F_67L_, Q9UKT9]",log2 fold change of degron read counts,[1],-1.81
same,log2 fold change of degron read counts,[2],-1.82
same,log2 fold change of degron read counts,[3],-1.14
same,log2 fold change of degron read counts,compound: thalidomide,-1.84
"FCCPICGRMFTQKGNLLRHIKL [46F_47C_49P_50I_52G_53R_54M_55F_67L_, Q9UKT9]",log2 fold change of degron read counts,[1],-0.211
same,log2 fold change of degron read counts,[2],-0.371
same,log2 fold change of degron read counts,[3],0.994
same,log2 fold change of degron read counts,compound: thalidomide,0.267
"FQCNQCGHEFTQKGNLLRHIKL [46F_47Q_49N_50Q_52G_53H_54E_55F_67L_, Q9UKT9]",log2 fold change of degron read counts,[1],-3.09
same,log2 fold change of degron read counts,[2],-3.12
same,log2 fold change of degron read counts,[3],-3.48
same,log2 fold change of degron read counts,compound: thalidomide,-3.28
"LCCNQCGFWCTQKGNLLRHIKL [46L_47C_49N_50Q_52G_53F_54W_55C_67L_, Q9UKT9]",log2 fold change of degron read counts,[1],-0.952
same,log2 fold change of degron read counts,[2],-1.34
same,log2 fold change of degron read counts,[3],-1.18
same,log2 fold change of degron read counts,compound: thalidomide,-1.07
"FQCDVCGAAFTQKGNLLRHIKL [46F_47Q_49D_50V_52G_53A_54A_55F_67L_, Q9UKT9]",log2 fold change of degron read counts,[1],0.909
same,log2 fold change of degron read counts,[2],1.9
same,log2 fold change of degron read counts,[3],0.606
same,log2 fold change of degron read counts,compound: thalidomide,2.84
"FMCEQCGATFTQKGNLLRHIKL [46F_47M_49E_50Q_52G_53A_54T_55F_67L_, Q9UKT9]",log2 fold change of degron read counts,[1],-2.84
same,log2 fold change of degron read counts,[2],-2.15
same,log2 fold change of degron read counts,[3],0.0969
same,log2 fold change of degron read counts,compound: thalidomide,-1.3
"FLCPICGHCFTQKGNLLRHIKL [46F_47L_49P_50I_52G_53H_54C_55F_67L_, Q9UKT9]",log2 fold change of degron read counts,[1],-2.45
same,log2 fold change of degron read counts,[2],-2.17
same,log2 fold change of degron read counts,[3],-1.87
same,log2 fold change of degron read counts,compound: thalidomide,-1.49
"FECPICGRGFTQKGNLLRHIKL [46F_47E_49P_50I_52G_53R_54G_55F_67L_, Q9UKT9]",log2 fold change of degron read counts,[1],-1.82
same,log2 fold change of degron read counts,[2],-2.41
same,log2 fold change of degron read counts,[3],-0.354
same,log2 fold change of degron read counts,compound: thalidomide,0.562
"FQCEICGAAFTQKGNLLRHIKL [46F_47Q_49E_50I_52G_53A_54A_55F_67L_, Q9UKT9]",log2 fold change of degron read counts,[1],2.89
same,log2 fold change of degron read counts,[2],2.79
same,log2 fold change of degron read counts,[3],2.34
same,log2 fold change of degron read counts,compound: thalidomide,3.64
"FICEICGAAFTQKGNLLRHIKL [46F_47I_49E_50I_52G_53A_54A_55F_67L_, Q9UKT9]",log2 fold change of degron read counts,[1],0.759
same,log2 fold change of degron read counts,[2],2.95
same,log2 fold change of degron read counts,[3],2.44
same,log2 fold change of degron read counts,compound: thalidomide,3.09
"FYCEICGAAFTQKGNLLRHIKL [46F_47Y_49E_50I_52G_53A_54A_55F_67L_, Q9UKT9]",log2 fold change of degron read counts,[1],3.59
same,log2 fold change of degron read counts,[2],3.59
same,log2 fold change of degron read counts,[3],2.92
same,log2 fold change of degron read counts,compound: thalidomide,1.64
"FVCEICGAAFTQKGNLLRHIKL [46F_47V_49E_50I_52G_53A_54A_55F_67L_, Q9UKT9]",log2 fold change of degron read counts,[1],1.93
same,log2 fold change of degron read counts,[2],2.89
same,log2 fold change of degron read counts,[3],2.35
same,log2 fold change of degron read counts,compound: thalidomide,3.15
"FECPICGHSFTQKGNLLRHIKL [46F_47E_49P_50I_52G_53H_54S_55F_67L_, Q9UKT9]",log2 fold change of degron read counts,[1],-2.78
same,log2 fold change of degron read counts,[2],-2.96
same,log2 fold change of degron read counts,[3],-1.75
same,log2 fold change of degron read counts,compound: thalidomide,-1.65
"FYCEQCGATFTQKGNLLRHIKL [46F_47Y_49E_50Q_52G_53A_54T_55F_67L_, Q9UKT9]",log2 fold change of degron read counts,[1],0.368
same,log2 fold change of degron read counts,[2],2.41
same,log2 fold change of degron read counts,[3],0.941
same,log2 fold change of degron read counts,compound: thalidomide,-1.4
"FSCEICGAYFTQKGNLLRHIKL [46F_47S_49E_50I_52G_53A_54Y_55F_67L_, Q9UKT9]",log2 fold change of degron read counts,[1],2.46
same,log2 fold change of degron read counts,[2],1.44
same,log2 fold change of degron read counts,[3],1.69
same,log2 fold change of degron read counts,compound: thalidomide,0.848
"FWCPVCGACFTQKGNLLRHIKL [46F_47W_49P_50V_52G_53A_54C_55F_67L_, Q9UKT9]",log2 fold change of degron read counts,[1],3.4
same,log2 fold change of degron read counts,[2],3.44
same,log2 fold change of degron read counts,[3],2.56
same,log2 fold change of degron read counts,compound: thalidomide,1.36
"FKCPVCGACFTQKGNLLRHIKL [46F_47K_49P_50V_52G_53A_54C_55F_67L_, Q9UKT9]",log2 fold change of degron read counts,[1],-0.716
same,log2 fold change of degron read counts,[2],-1.95
same,log2 fold change of degron read counts,[3],-2.51
same,log2 fold change of degron read counts,compound: thalidomide,-0.832
"FYCNVCGACFTQKGNLLRHIKL [46F_47Y_49N_50V_52G_53A_54C_55F_67L_, Q9UKT9]",log2 fold change of degron read counts,[1],1.86
same,log2 fold change of degron read counts,[2],2.44
same,log2 fold change of degron read counts,[3],1.12
same,log2 fold change of degron read counts,compound: thalidomide,-0.449
"FVCPQCGACFTQKGNLLRHIKL [46F_47V_49P_50Q_52G_53A_54C_55F_67L_, Q9UKT9]",log2 fold change of degron read counts,[1],-1.94
same,log2 fold change of degron read counts,[2],-0.402
same,log2 fold change of degron read counts,[3],0.593
same,log2 fold change of degron read counts,compound: thalidomide,0.301
"FHCPVCGACFTQKGNLLRHIKL [46F_47H_49P_50V_52G_53A_54C_55F_67L_, Q9UKT9]",log2 fold change of degron read counts,[1],2.42
same,log2 fold change of degron read counts,[2],2.44
same,log2 fold change of degron read counts,[3],2.11
same,log2 fold change of degron read counts,compound: thalidomide,0.528
"FLCPVCGACFTQKGNLLRHIKL [46F_47L_49P_50V_52G_53A_54C_55F_67L_, Q9UKT9]",log2 fold change of degron read counts,[1],0.241
same,log2 fold change of degron read counts,[2],-0.146
same,log2 fold change of degron read counts,[3],1.72
same,log2 fold change of degron read counts,compound: thalidomide,1.62
"FQCPQCGACFTQKGNLLRHIKL [46F_47Q_49P_50Q_52G_53A_54C_55F_67L_, Q9UKT9]",log2 fold change of degron read counts,[1],-1.4
same,log2 fold change of degron read counts,[2],0.844
same,log2 fold change of degron read counts,[3],0.805
same,log2 fold change of degron read counts,compound: thalidomide,3.26
"FYCPVCGACFTQKGNLLRHIKL [46F_47Y_49P_50V_52G_53A_54C_55F_67L_, Q9UKT9]",log2 fold change of degron read counts,[1],3.26
same,log2 fold change of degron read counts,[2],3.4
same,log2 fold change of degron read counts,[3],2.69
same,log2 fold change of degron read counts,compound: thalidomide,1.29
"FNCPVCGACFTQKGNLLRHIKL [46F_47N_49P_50V_52G_53A_54C_55F_67L_, Q9UKT9]",log2 fold change of degron read counts,[1],1.6
same,log2 fold change of degron read counts,[2],0.504
same,log2 fold change of degron read counts,[3],1
same,log2 fold change of degron read counts,compound: thalidomide,-0.0222
"FKCPQCGACFTQKGNLLRHIKL [46F_47K_49P_50Q_52G_53A_54C_55F_67L_, Q9UKT9]",log2 fold change of degron read counts,[1],-2.36
same,log2 fold change of degron read counts,[2],-3
same,log2 fold change of degron read counts,[3],-3.29
same,log2 fold change of degron read counts,compound: thalidomide,-2.34
"FQCPVCGACFTQKGNLLRHIKL [46F_47Q_49P_50V_52G_53A_54C_55F_67L_, Q9UKT9]",log2 fold change of degron read counts,[1],0.553
same,log2 fold change of degron read counts,[2],2.77
same,log2 fold change of degron read counts,[3],2.39
same,log2 fold change of degron read counts,compound: thalidomide,3.46
